High-throughput results as filed in PubChem BioAssay.
An excerpt weighted towards active compounds, which were near 3.1% of everything screened.
TrxR1 substrate – qHTS Assay for Substrates of Mammalian Selenoprotein Thioredoxin Reductase 1 (TrxR1): qHTS; Thioredoxin reductase 1, cytoplasmic (Rattus norvegicus), O89049; purified TrxR1 substrate turnover, NADPH consumption readout; Potency, µM (titrated, usually from 114 µM), for the others: top-dose activity change, negative = substrate turnover; actives 0.01% (n = 390,000); further: on the % scale 0 is the no-effect control and ±100 the full control effect; nearly all actives have a fitted effect of over 50% in size
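Rat TrxR1, dispensed at 90 nM, was prereduced with 400 uM NADPH (final) for 5 min at ~22 deg C, then incubated with compound 15 min before 400 uM selenite. A first-read NADPH fluorescence drop versus no-compound background flagged substrates.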
IDH1 R132H inh – qHTS for Inhibitors of mutant isocitrate dehydrogenase 1 (IDH1): qHTS. IDH1-R132H enzyme, NADPH consumption, diaphorase/resazurin fluorescence. Potency, µM (top dose mostly 76.6 µM), for inactives: at the highest dose activity change, negative = inhibition, hits mostly inhibitors. actives 0.093% (n = 390,000). AID 602179, 2012; further: on the % scale 0 is the no-effect control and ±100 the full control effect; nearly all actives have a fitted effect of over 65% in size
Target sequence (O75874 whole entry R132H, stated change not applied): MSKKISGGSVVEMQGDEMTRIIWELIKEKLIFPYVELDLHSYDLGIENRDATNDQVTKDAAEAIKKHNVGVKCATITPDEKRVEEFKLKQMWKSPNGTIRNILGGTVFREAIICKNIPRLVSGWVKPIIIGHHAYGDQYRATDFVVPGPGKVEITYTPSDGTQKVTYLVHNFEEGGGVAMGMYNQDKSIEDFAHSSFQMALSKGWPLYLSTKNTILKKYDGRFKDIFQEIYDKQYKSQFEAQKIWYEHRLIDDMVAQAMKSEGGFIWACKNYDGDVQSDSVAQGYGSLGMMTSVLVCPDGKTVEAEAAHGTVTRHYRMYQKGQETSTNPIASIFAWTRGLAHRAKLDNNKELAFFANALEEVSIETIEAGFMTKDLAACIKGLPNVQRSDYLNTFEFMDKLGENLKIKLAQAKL
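IDH1-R132H (0.5 ug/mL dispensed) in pH 7.5 Tris buffer was preincubated 30 min with compound, then given a substrate mix of 0.016 mM NADPH and 2 mM alpha-KG for 80 min at room temperature; remaining NADPH was read by diaphorase/resazurin fluorescence.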
Nrf2 block – Nrf2 qHTS screen for inhibitors | A549 ARE-Fluc reporter, luciferase luminescence, 18-24 h | actives 2.1% (n = 360,000) | Potency, µM (top dose mostly 46 µM), inactives show at the highest dose activity change, negative = inhibition, usual class: inhibitors | AID 504444, 2011; further: on the % scale 0 is the no-effect control and ±100 the full control effect; nearly all actives have a fitted effect of over 60% in size
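A549 ARE_Fluc cells (5000/well, 5% FBS OPTI-MEM) pre-incubated 2 h, then treated with compounds 18-24 h at 37C/5% CO2 in concentration-response. CellTiter-Fluor viability read first; BugLite luciferase luminescence after 15 min at room temperature gives Nrf2 activity.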
A549 tox – Nrf2 qHTS screen for inhibitors: counterscreen for cytotoxicity. AID 504648, 2011. actives 0.16% (n = 390,000). A549 ARE-Fluc cells, CellTiter-Fluor viability, 18-24 h. Potency, µM (doses to about 46 µM), without a hit: top-dose activity change, negative = cytotoxicity, most hits filed as inhibitors; further: on the % scale 0 is the no-effect control and ±100 the full control effect
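A549 ARE_Fluc cells in 5% FBS OPTI-MEM were exposed to compounds in concentration-response for 18-24 h at 37 deg C. Viability was read by CellTiter-Fluor fluorescence (Ex 405/Em 525) after 30 min, before the luciferase read.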
TrxR1 inh – qHTS Assay for Inhibitors of Mammalian Selenoprotein Thioredoxin Reductase 1 (TrxR1): qHTS; recombinant rTrxR1, NADPH fluorescence consumption, selenite substrate; Potency, µM (titrated, usually from 114 µM), without a hit: at the top dose activity change, negative = inhibition, most hits filed as inhibitors; actives 1% (n = 390,000); further: on the % scale 0 is the no-effect control and ±100 the full control effect; nearly all actives have a fitted effect of over 65% in size
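Rat TrxR1 (90 nM in the dispensed reagent) was pre-reduced with 400 uM NADPH for 5 min at room temperature, then incubated with compound for 15 min. After 400 uM selenite was added, NADPH fluorescence (Ex 340/Em 450 nm) was followed for 8 min.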
Mito fusion act – qHTS Assay for Small Molecule Inhibitors of Mitochondrial Division or Activators of Mitochondrial Fusion. S. cerevisiae fusion-defective mutant growth rescue, CellTiterGlo 48 h. Potency, µM (doses to about 46.1 µM), for inactives: at the top dose growth rescue (activation), actives largely listed as activators. actives 0.23% (n = 320,000); further: % of control where 0% means no effect; nearly all actives have a fitted effect of over 45% in size
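S. cerevisiae fusion-defective temperature-sensitive mutants (e.g. fzo1-1, mgm1-5) grown 48 h at 37C in YPEG (ethanol/glycerol non-fermentable) medium with 23 nl compound per well; growth rescue read as CellTiterGlo luminescence.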
An asterisk follows results filed as active; ? = inconclusive; . = no result given; [ ] = dose if it differs, or a comment. The call rests on the fitted dose curve; in most records, active means well fitted curve in the direction sought with a large enough effect; inconclusive means small, poorly fitted or top-dose-only effect, or another doubt; inactive means no such curve, though single readings can be large; an effect the other way counts as inactive or inconclusive. Potency means the concentration at half of the fitted maximal effect.

SMILES	TrxR1 substrate	IDH1 R132H inh	Nrf2 block	A549 tox	TrxR1 inh	Mito fusion act
COc1cc(NC(=O)c2cc3cc4ccc(C)cc4nc3o2)cc(OC)c1OC	-1%	-4%	?	-4%	14%	.
O=C(Nc1sc2c(c1C(=O)Nc1ccc(Cl)cc1)CCCC2)c1cccs1	21%	4%	?	-1%	20%	.
Cc1ccc(-c2[nH]c(=S)[nH]c(=O)c2C#N)cc1	-13%	1%	18%	4%	?	3%
C[n+]1cc(P(=S)(c2ccccc2)c2ccccc2)n2ccccc21	.	.	-7%	-1%	.	.
Clc1ccccc1CN1CCN(c2ccccc2)CC1	-3%	9%	-16%	-7%	27%	3%
CCOc1ccc2nc(N=Nc3c(O)[nH]c(=S)[nH]c3=O)sc2c1	-10%[57.1 µM]	5%	18%	23µM*	-5%[57.1 µM]	2%
CCC(CO)NC(=O)[C@@H]1C=C2c3cccc4[nH]cc(c34)C[C@H]2N(C)C1 (some centres not stated)	.	.	.	.	29%	.
C[C@@H]1O[C@@H](O[C@H]2C[C@@H](O)[C@]3(CO)[C@@H]4C(CC[C@]3(O)C2)[C@@]2(O)CC[C@H]([C@@H]3COC(=O)C3)[C@@]2(C)C[C@H]4O)[C@H](O)[C@H](O)[C@H]1O (some centres not stated)	-4%[57.1 µM]	.	.	.	-9%[57.1 µM]	-8%
Cc1ccc(N2C(=O)/C(=C/c3ccc(CN(CCC#N)S(C)(=O)=O)o3)C(=O)NC2=S)cc1	2%	-2%	9%	-15%	10µM*	-3%
O=[N+]([O-])c1ccc(CN2CC=C(c3ccccc3)CC2)cc1	0%	12%	?	-2%	6%	0%
NC(=O)C1=CN(C2OC(COP(=O)(O)OP(=O)(O)OC[C@H]3O[C@@H](n4cnc5c(N)ncnc54)[C@H](OP(=O)(O)O)[C@@H]3O)C(O)C2O)C=CC1 (some centres not stated)	12%[57.1 µM]	.	.	.	22%[57.1 µM]	-1%
c1ccc(C[n+]2ccccc2)cc1	-3%	-9%	?	1%	5%	3%
COc1cc([C@@H]2c3cc4c(cc3[C@H](O)[C@H]3COC(=O)[C@@H]23)OCO4)cc(OC)c1OC	3%	.	?	-12%	2%	.
COCCCn1c(N)c(C(=O)NCCC(C)C)c2nc3ccccc3nc21	86%	6%	16µM*	?	11%	10%
CN(C)c1ccc(/C=C/C=C/c2sc3ccccc3[n+]2C)cc1	4%	2%	?	-12%	0%	-4%
Cc1cccc(N2CCN(C(=O)CCNS(=O)(=O)c3ccc4c(c3)oc(=O)n4C)CC2)c1C	-2%	-10%	21µM*	2%	22%	20µM*
O=C(Nc1cccc(C(F)(F)F)c1)C1CCCN1S(=O)(=O)c1cccc2nsnc12 (configuration not stated)	2%	24%	?	-10%	15%	.
O=C1NC(=S)NC(=O)C1=Cc1ccc2c(c1)CCN2CCCCl	-6%	-18%	-20%	-10%	28µM*	2%
CCOc1cc(/C=C2/C(=O)NC(=O)N(c3ccc(CC)cc3)C2=O)ccc1OC(=O)c1cccs1	-3%	0%	28%	17%	18µM*	-2%
CC(C)(C)C(O)C(Oc1ccc(Cl)cc1)n1cncn1 (configuration not stated)	-2%	0%	?	7%	9%	35µM*
COc1cc(/C=C2/C(=O)NC(=O)N(c3ccccc3)C2=O)ccc1O	-20%	3%	-2%	7%	45µM*	-7%
CCn1c(C)c(C(=O)NCCc2ccccc2)c2cc(OC)ccc21	5%[57.1 µM]	-9%	-8%	1%	9%	11%
COC(=O)C1=C(c2ccc(-c3ccccc3)c(F)c2)C[C@@H]2CC[C@H]1N2C(=O)NCCOc1ccc(OC)cc1	15%	4%	16µM*	-17%	36%	?
Cn1c(O)c(/C=C2\C=c3ccccc3=NC2=O)c(=O)n(C)c1=O	-5%	21%	-4%	-1%	35µM*	2%
COc1ccc2[nH]cc(CCN=C(NC(=O)c3ccccc3OC)Nc3nc(C)cc(C)n3)c2c1	-6%	15%	?	-20%	17%[11.4 µM]	.
SMILES	TrxR1 substrate	IDH1 R132H inh	Nrf2 block	A549 tox	TrxR1 inh	Mito fusion act
COc1ccc(/C=C2/C(=O)NC(=O)N(c3ccccc3)C2=O)cc1CN1C(=O)c2ccccc2C1=O	3%	0%	0%	-4%	25µM*	7%
Fc1ccc(N2CCN(c3ncnc4c3nc3n4CCCCC3)CC2)cc1	-5%	5%	8.2µM*	1%	7%	.
O=C(CI)c1ccc(Cl)cc1	7%	.	.	.	-5%	.
COC(=O)C1=C(c2ccc(F)cc2OCc2ccccc2)C[C@@H]2CC[C@H]1N2C(=O)NCc1ccccc1Cl	6%[57.1 µM]	1%	5.2µM*	-16%	20%[57.1 µM]	?
Cc1cc[n+](Cc2ccccc2)cc1	8%[57.1 µM]	-5%	18µM*	-1%	24%[57.1 µM]	-7%
COc1ccc(CNC(=O)c2cnn3c(C)c(Cc4ccc(F)cc4)c(C)nc23)cc1	38%[57.1 µM]	10%	.	-3%	60%[57.1 µM]	.
COc1ccc(CN2CCNCC2)cc1	-1%	-2%	-6%	20%	35µM*	3%
COc1ccc(C/C(=N\OC(C)=O)c2ccc(OC)cc2)cc1	5%	3%	?	3%	40%	-4%
COC(=O)C1=C(c2ccc(OCc3ccccc3)cc2)C[C@@H]2CC[C@H]1N2C(=O)NC1CCN(Cc2ccccc2)CC1	-7%	8%	21µM*	21µM*	5%	10%
COC(=O)C1=C(c2ccc3ccccc3c2)C[C@@H]2CC[C@H]1N2C(=O)NCc1ccc(F)cc1	-7%	2%	?	-18%	13%	?
O=C(O)C(Cl)(Cl)Cl	3%	5%	7%	-5%	8%	.
CC1CCCN(c2ccc(C(=O)N3CCC4(CC3)OCCO4)cc2[N+](=O)[O-])C1 (configuration not stated)	-4%	1%	3%	-7%	19%[57.1 µM]	1%
O=C1NCCN(Cc2cccc(Oc3ccccc3)c2)C1CC(=O)N1CCCCC1 (configuration not stated)	-6%	1%	-27%	-4%	?	3%
S=C(S)N1CCCC1	3%[57.1 µM]	-7%	5.8µM*	-7%	0%[57.1 µM]	-82%
COC(=O)C1=C(c2ccc(OC(F)(F)F)cc2)C[C@@H]2CC[C@H]1N2C(=O)NCCOc1ccc(OC)cc1	-13%	-7%	23µM*	-22%	-2%	?
